Shown are actives, neighbours in structure and some others; about 14% of the full set was active somewhere.
Shiga toxin inh – blocks Shiga toxin action in Vero cells; Vero cells, Shiga toxin protein synthesis inhibition reporter; inhibition, % at 38.7 µM; 290,000 tested, 9.2% active; AID 2315; in the data active means inhibition mostly above about 28%, no sharp cut-off; inactive means mostly below about 43%
NS1 function inh – influenza NS1 inhibition | 270,000 tested, 0.4% active | Potency, µM (series often up to 46.1 µM); calls by dose curve; further: actives are rising curves; nearly all actives have a fitted effect of over 50% in size
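A cell-based growth assay was used: compounds that relieve NS1-induced slow growth of budding yeast raise OD600. Assay medium was yeast nitrogen base with ammonium sulphate and -URA supplement, pH 6.0, with 2% galactose.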
FBPA Giardia inh – Giardia lamblia aldolase inhibition | A8B2U2 | purified Giardia FBPA | Potency, µM (highest dose often 59.6 µM), hits mostly inhibitors | 290,000 tested, 0.71% active | AID 2451; further: nearly all actives have a fitted effect of over 55% in size
Target sequence (A8B2U2 whole entry, looked up): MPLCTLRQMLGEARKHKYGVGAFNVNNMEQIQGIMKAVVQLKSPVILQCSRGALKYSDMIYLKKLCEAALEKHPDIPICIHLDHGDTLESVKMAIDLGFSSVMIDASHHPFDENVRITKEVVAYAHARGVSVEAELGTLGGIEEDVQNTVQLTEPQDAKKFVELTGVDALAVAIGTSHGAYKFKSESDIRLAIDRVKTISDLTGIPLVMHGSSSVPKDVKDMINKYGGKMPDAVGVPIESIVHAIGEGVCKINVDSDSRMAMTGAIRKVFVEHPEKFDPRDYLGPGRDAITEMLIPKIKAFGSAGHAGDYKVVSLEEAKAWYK
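40 nM FBPA preincubated 10 min at RT with compound (up to 57.5 uM final), then substrate plus GAPDH/TPI/NAD/arsenate coupling and diaphorase/resazurin added. Fluorescence read after 20 min at RT, 525/598 nm.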
LmPK inh – inhibitors of Leishmania mexicana pyruvate kinase; AID 1721; purified LmPK, Kinase-Glo ATP luminescence, 1 h; 290,000 tested, 0.37% active; Potency, µM (series often up to 57.5 µM), hits mostly inhibitors; Q27686
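In 50 mM imidazole pH 7.2 with 7 mM MgCl2, LmPK (0.1 nM) turned over PEP (0.5 mM) and ADP (0.1 mM) for 1 h at room temperature. Luciferase read-out of ATP.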
CHX counter – affects cycloheximide protein synthesis inhibition readout, counter-screen | 300,000 tested, 12% active | cell reporter, cycloheximide protein synthesis inhibition counterscreen | max response, %; in the data active means max response mostly above about 13%, no sharp cut-off; inactive means mostly below about 14%; further: read at 38.3 µM for the half of the compounds with a filed dose
Large screens that a line does not name were inactive. Unless noted, the call rests on the fitted dose curve; in most records, active means well fitted curve in the direction sought with a large enough effect; inconclusive means small, poorly fitted or top-dose-only effect, or another doubt; inactive means no such curve, though single readings can be large; an effect the other way counts as inactive or inconclusive.

CCOc1cc(C)c(S(=O)(=O)NCCCn2ccnc2)cc1C	none (no result: Shiga toxin inh)
O=C(CCSCc1cccc(F)c1)NCCc1ccccc1	none
COc1cc(/C=C/c2nnc3c4ccccc4ncn23)cc(OC)c1OC	CHX counter 14
COc1ccc(C(=O)N2CCC(C(=O)Nc3ccc4c(c3)OCCO4)CC2)cc1	CHX counter 48
O=C(Nc1ccc(Cl)cc1)Nc1nccs1	Shiga toxin inh 47, CHX counter 30
Fc1ccc(-c2nnc(-c3ccc(F)cc3)o2)cc1	CHX counter 28
C=CCNC(=O)c1c(Br)cnn1-c1ccc(C)cc1	Shiga toxin inh 58.7, CHX counter 45.0
Fc1ccc(-c2noc(-c3ccc4c(c3)CCO4)n2)cc1	Shiga toxin inh 77, CHX counter 56
O=C(CSc1nc2ccsc2c(=O)n1Cc1ccccc1)NCc1ccco1	Shiga toxin inh active, CHX counter 46.9
COc1ccc(-c2nc(-c3cccc(C(F)(F)F)c3)no2)cc1OC	none
O=C(Nc1cnc2ccccc2c1)c1cccc(-n2cnnn2)c1	Shiga toxin inh 163.8, NS1 function inh inconclusive, CHX counter 87.7
O=C(CN1CCN(c2ccccn2)CC1)Nc1ccc(F)cc1F	Shiga toxin inh 50, CHX counter 20
O=C(Nc1ccc(Br)cn1)c1coc(=O)c(Br)c1	Shiga toxin inh 49.2, CHX counter 44.8
Cc1nnc(SCc2nnc(-c3cccs3)o2)s1	CHX counter 37 (no result: NS1 function inh)
Cc1cc(C)cc(NC(=O)c2cnn(-c3ccccc3)c2C2CCNCC2)c1	none (no result: NS1 function inh)
COc1ccccc1-c1cc(C(=O)NCc2ccco2)no1	CHX counter 37.1
O=C(Nc1ccc(N2CCOCC2)cc1)c1cccnc1	Shiga toxin inh 38, CHX counter 28
COc1ccc(C(=O)N/N=C/c2ccccc2OC(=O)c2ccccc2)cc1	Shiga toxin inh 41, CHX counter 33
O=C(Nc1ccccn1)c1ccc(C(=O)Nc2ccccn2)cc1	none
Cc1ccc(N(C)C(=O)c2cc(S(=O)(=O)N3CCCC3)cn2C)cc1	none
O=C(Nc1nc2ccc(Br)cc2s1)c1ccco1	CHX counter 30 (no result: Shiga toxin inh)
C/C(=N\NC(=O)c1cccc(F)c1)c1cccc(NC(=O)c2ccc(F)cc2)c1	Shiga toxin inh 26.4, CHX counter 34.9
Cc1[nH]c(=S)c(C#N)c(-c2ccccc2)c1C(=O)Nc1ccccc1	FBPA Giardia inh inconclusive
NC(=O)c1nsc(C(=O)N(Cc2cccnc2)C(C(=O)NCc2ccc(F)cc2)c2ccc(F)cc2)c1N (stereo not given)	none
Cc1ccc(N2C(=O)[C@@H]3[C@H](C2=O)C2c4ccccc4C=CN2[C@@H]3C(=O)c2ccco2)cc1 (stereo not given in full)	Shiga toxin inh 29, NS1 function inh inconclusive, FBPA Giardia inh inconclusive
S=C(NCCc1ccncc1)Nc1cccc2ccccc12	none
S=C(c1ccc(N2CCCC2)c(Br)c1)N1CCCCC1	CHX counter 12
Cc1nc2ccccn2c1-c1nnco1	none
NC1=C(c2ccc([N+](=O)[O-])cc2)C(=O)CO1	none
Cc1ccc2cc(C#N)c(SCC(=O)NCC3CCCO3)nc2c1 (stereo not given)	none
Cc1cc(C)cc(OCC(=O)Nc2cccc(-c3nnc(-c4ccco4)o3)c2)c1	none
CC(=O)c1cccc(NC(=O)C2C(c3ccccc3)C2(Cl)Cl)c1 (stereo not given)	none
NC(=O)c1ccc(NC(=O)C#Cc2ccccc2)cc1	Shiga toxin inh 56, CHX counter 35
Cc1sc(NC(=O)C2CCCCC2C(=O)O)c(C(N)=O)c1-c1ccccc1 (stereo not given)	Shiga toxin inh 40, CHX counter 38
O=C(c1cc(COc2ccc(F)cc2Cl)on1)N1CCCCCC1	Shiga toxin inh 89, CHX counter 53 (no result: FBPA Giardia inh)
CC1=CC(=NOC(=O)c2cccc([N+](=O)[O-])c2)C=C(C)C1=O	FBPA Giardia inh inconclusive, CHX counter 23
NC(=O)C1CCN(Cc2cccc(OCc3ccccc3)c2)CC1	FBPA Giardia inh inconclusive
CC(=O)c1cccc(NC(=O)c2ccc(NS(C)(=O)=O)cc2)c1	none
Cc1ccc(C)c(NC(=O)C2CCCN(c3cnccn3)C2)c1 (stereo not given)	none (no result: FBPA Giardia inh)
CCOc1ccc(CCNC(=O)CS(=O)Cc2nc(-c3ccccc3C)oc2C)cc1OCC (stereo not given)	none (no result: FBPA Giardia inh)
COc1ccccc1NC(=O)C(=O)N(c1cccnc1)C(C(=O)NC(C)(C)C)c1ccccc1F (stereo not given)	none
Cc1ccc(NC(=S)Nc2cccc3ccccc23)cc1	Shiga toxin inh 78.2, FBPA Giardia inh inconclusive, CHX counter 89.7
CCOC(=O)c1ccc(Nc2nnc(C)c3ccccc23)cc1	Shiga toxin inh 56, CHX counter 20
Cc1cc(C)n2c(SCc3ccc(Br)cc3)nnc2n1	CHX counter 11
